Measurements taken from PubChem BioAssay (Tox21).
Results filed as inconclusive are left out. Active and inactive are the calls of the source. Unless noted, calls follow the shape of the dose curve; as a rule, active = well fitted curve in the direction sought with a large enough effect in the repeat runs; inconclusive = weak or mixed curves; inactive = no such curve, though single readings can be large; an effect the other way counts as inactive or inconclusive.

How the values were obtained:
[1] = qHTS assay to identify small molecule HDAC inhibitors - cell viability counter screen (AID 1259365); also: series mostly up to about 92 µM; nearly all actives have a fitted effect of over 50% in size
Method in brief: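 To flag cytotoxic hits, 1,500 wild-type HCT-116 cells per well, plated the day before, receive test compounds for 2hr at 37 C before CellTiter-Glo reagent and a luminescence read.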

[2] = qHTS assay to identify small molecule agonists of the sonic hedgehog signaling (Shh) pathway - cell viability counter screen (AID 1259366); also: nearly all actives have a fitted effect of over 50% in size
Method in brief: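 Fluorescence from CellTiter-Fluor reports live cells in this counter screen. NIH/3T3-derived Gli1-Luc reporter cells receive test compounds for 24hr at 37C; reagent goes in at 23hr.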

[3] = qHTS assay to identify small molecule antagonists of the sonic hedgehog signaling (Shh) pathway - cell viability counter screen (AID 1259367); also: nearly all actives have a fitted effect of over 55% in size
Method in brief: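 Cells: 3T3 Gli1-Luc, 2,000/well, 4 hr pre-incubation. Compounds in DMSO, then conditioned medium. Incubation 24 hr, 37C, 5% CO2. CellTiter-Fluor at 23 hr, 1 hr, fluorescence.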

[4] = qHTS assay to identify small molecule agonists of the sonic hedgehog signaling (Shh) pathway (AID 1259368; calls by dose curve; also: series mostly up to about 92 µM; nearly all actives have a fitted effect of over 15% in size)
Method in brief: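 NIH/3T3-derived 3T3Gli1-Luc cells carrying a stably integrated Gli1 response element–firefly luciferase reporter were plated, left 4 hr at 37 C, then given compounds in DMSO for 24 hr. Luminescence was read 30 min after adding luciferase reagent.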

[5] = qHTS assay to identify small molecule antagonists of the sonic hedgehog signaling (Shh) pathway (AID 1259369; calls by dose curve; also: nearly all actives have a fitted effect of over 45% in size)
Method in brief: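 NIH/3T3-derived 3T3Gli1-Luc cells with stably integrated Gli1-Luc reporter were preincubated 4hr at 37 C, then given compounds in DMSO plus Shh conditioned medium and incubated 24hr. Firefly luciferase luminescence read after 30min reagent at room temperature.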

[6] = target: Estrogen receptor beta (Homo sapiens) (UniProt Q92731); assay: qHTS assay to identify small molecule agonists of the estrogen receptor beta (ER-beta) signaling pathway (AID 1259377; active = well fitted activation curve with a large enough effect in the signal ratio in the repeat runs, not every such curve was filed as active; the % refers to the signal ratio)
Method in brief: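 Screening used GripTite ER-beta-UAS-bla cells held in 2% charcoal-stripped FBS medium. After overnight (16 hr) compound incubation at 37C, beta-lactamase activity was detected with a FRET substrate by fluorescence.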

[7] = target: Estrogen receptor beta (Homo sapiens) (UniProt Q92731); assay: qHTS assay to identify small molecule antagonists of the estrogen receptor beta (ER-beta) signaling pathway (AID 1259378; active = well fitted inhibition curve with a large enough effect in the signal ratio in the repeat runs, not every such curve was filed as active; the % refers to the signal ratio)
Method in brief: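 Antagonist mode: compounds added to beta-lactamase reporter HEK293T ER-beta-UAS cells stimulated with E2 (1nM final), 16 hr at 37C. LiveBLAzer B/G FRET substrate, 2 hours room temperature, fluorescence read-out.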

[8] = qHTS assay to identify small molecule agonists of the androgen receptor (AR) signaling pathway in the presence of an antagonist - cell viability counter screen (AID 1259379);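 also: MDA-kb2 human breast cancer cells carrying an MMTV luciferase reporter; series mostly up to about 92 µM; nearly all actives have a fitted effect of over 25% in size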
Method in brief: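 MDA-kb2 human breast carcinoma cells (stable MMTV-luciferase, AR/GR responsive) were seeded 3,000 cells/well, pre-incubated 5 hr at 37C without CO2, then given 3.0uM nilutamide and compounds at 15 concentrations for 16 hr. Viability was read by CellTiter-Fluor fluorescence.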

[9] = qHTS assay to identify small molecule agonists of the estrogen receptor beta (ER-beta) signaling pathway - cell viability counter screen (AID 1259380); also: nearly all actives have a fitted effect of over 30% in size
Method in brief: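 ER-beta-UAS-bla HEK293T cells in medium with 2% charcoal-stripped FBS were preincubated 6 hr at 37C, dosed with compound in DMSO for 16 hr, then after the bla read, CellTiter-Glo was added for 30 min at room temperature; luminescence recorded.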

[10] = qHTS assay to identify small molecule agonists or antagonists of the thyroid stimulating hormone receptor (TSHR) signaling pathway - wild type cell line counter screen (AID 1259384; calls by dose curve)
Method in brief: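 Counter screen in untransfected Hek293: compounds (15-point titration, triplicate) plus phosphodiesterase inhibitor Ro20-1724 added after 18 h plating; 30 min RT. Intracellular cAMP via competitive d2/cryptate immunoassay, 1 h incubation.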

[11] = target: Thyrotropin receptor (Homo sapiens) (UniProt P16473); assay: qHTS assay to identify small molecule antagonists of the thyroid stimulating hormone receptor (TSHR) signaling pathway (AID 1259385; calls by dose curve; also: nearly all actives have a fitted effect of over 20% in size)
Method in brief: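 Antagonist mode: compound-treated TSHR-expressing HEK293 cells were stimulated with 1.5 ng/mL TSH (final) in presence of Ro20-1724 for 30 min at RT. HTRF cAMP detection after 1 h; each compound tested at 15 concentrations, triplicate.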

[12] = qHTS assay to identify small molecule agonists of the estrogen receptor alpha (ER-alpha) signaling pathway in the presence of an antagonist - cell viability counter screen (AID 1259386);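 also: series mostly up to about 92 µM; cells exposed to compounds for 22 h at 37 °C before the viability read; nearly all actives have a fitted effect of over 30% in size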
Method in brief: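 VM7Luc4E2 cells (endogenous full-length ER-alpha, 4×ERE-luciferase) were held 5 days in phenol red-free medium with 10% charcoal-stripped FBS, plated, then given 10.0nM ICI-182,780 and compounds at 15 concentrations for 22hr at 37C; viability read by CellTiter-Fluor fluorescence.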

[13] = target: Progesterone receptor (Homo sapiens) (UniProt P06401); assay: qHTS assay to identify small molecule agonists of the progesterone receptor (PR) signaling pathway (AID 1346784; calls by dose curve; also: nearly all actives have a fitted effect of over 30% in size)
Method in brief: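 Seed PR-UAS-bla HEK 293T cells (2% charcoal-stripped FBS), incubate 6 hr at 37C; add compounds in DMSO, 16 hr at 37C; add LiveBLAzer B/G substrate, 2 hr RT; read fluorescence intensity.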

[14] = target: Progesterone receptor (Homo sapiens) (UniProt P06401); assay: qHTS assay to identify small molecule antagonists of the progesterone receptor (PR) signaling pathway (AID 1346795; active = well fitted inhibition curve with a large enough effect in the signal ratio in the repeat runs, not every such curve was filed as active; the % refers to the signal ratio)
Method in brief: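 Screening used a GripTite HEK293T line with PR-responsive UAS-beta-lactamase. Cells were challenged with compound in the presence of 1 nM R5020 final for 16 hr at 37C; B/G FRET substrate, 2 hr room temperature, fluorescence.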

[15] = qHTS assay to identify small molecule antagonists of the progesterone receptor (PR) signaling pathway - cell viability counter screen (AID 1346798); also: series mostly up to about 92 µM; nearly all actives have a fitted effect of over 50% in size
Method in brief: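 Measures cytotoxicity in parallel with the PR antagonist reporter read: HEK293T PR-UAS-bla cells get compound and R5020 for 16 hr, and remaining viable cells are quantified by CellTiter-Glo luminescence.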

[16] = qHTS assay to identify small molecule agonists of the progesterone receptor (PR) signaling pathway - cell viability counter screen (AID 1346799; calls by dose curve; also: nearly all actives have a fitted effect of over 45% in size)
Method in brief: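 Using the same plates as the PR reporter screen, HEK293T PR-UAS-bla cells received compounds for 16 hr at 37C and were then lysed with CellTiter-Glo; luminescence was read 30 min later at room temperature.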

[17] = qHTS assay to identify small molecule antagonists of the estrogen receptor beta (ER-beta) signaling pathway - cell viability counter screen (AID 1259382);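 also: HEK293T cells carrying ER-beta-UAS-bla reporter stimulated with estradiol; series mostly up to about 92 µM; nearly all actives have a fitted effect of over 55% in size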
Method in brief: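 ER-beta-UAS-bla HEK293T cells (2,000/well, 2% charcoal-stripped FBS) were pre-incubated 6 hr at 37C, then given compound plus 1nM final 17-beta-estradiol for 16 hr. Viability was read in the same wells by CellTiter-Glo luminescence after 30 min at room temperature.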

[18] = target: Estrogen receptor (Homo sapiens) (UniProt P03372); assay: qHTS assay to identify small molecule agonists of the estrogen receptor alpha (ER-alpha) signaling pathway in the presence of an antagonist (AID 1259383; calls by dose curve; also: top concentration of the series differs between compounds; nearly all actives have a fitted effect of over 15% in size)
Method in brief: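 VM7Luc4E2 cells (endogenous full-length ER-alpha, 4×ERE-luciferase) were precultured 5 days in phenol red-free medium with 10% charcoal-stripped FBS, given 10.0nM ICI-182,780 (final), then treated with compounds at 15 concentrations for 22hr at 37C; luminescence read with ONE-Glo.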

[19] = qHTS assay to identify small molecule antagonists of the TGF-beta/Smad signaling pathway - cell viability counter screen (AID 1346824); also: nearly all actives have a fitted effect of over 50% in size
Method in brief: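 Cytotoxicity counter-screen run in the same wells as the beta-lactamase Smad reporter read: CellTiter-Glo luminescence after 30 min at room temperature. HEK 293T SBE-bla cells had 5 hr compound exposure at 37 C with TGF-beta1 (0.25 ng/mL stock).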
% is scaled to controls: 0 for no effect and ±100 for the full control effect.

Sequence of Progesterone receptor (Homo sapiens) (P06401 whole entry, looked up): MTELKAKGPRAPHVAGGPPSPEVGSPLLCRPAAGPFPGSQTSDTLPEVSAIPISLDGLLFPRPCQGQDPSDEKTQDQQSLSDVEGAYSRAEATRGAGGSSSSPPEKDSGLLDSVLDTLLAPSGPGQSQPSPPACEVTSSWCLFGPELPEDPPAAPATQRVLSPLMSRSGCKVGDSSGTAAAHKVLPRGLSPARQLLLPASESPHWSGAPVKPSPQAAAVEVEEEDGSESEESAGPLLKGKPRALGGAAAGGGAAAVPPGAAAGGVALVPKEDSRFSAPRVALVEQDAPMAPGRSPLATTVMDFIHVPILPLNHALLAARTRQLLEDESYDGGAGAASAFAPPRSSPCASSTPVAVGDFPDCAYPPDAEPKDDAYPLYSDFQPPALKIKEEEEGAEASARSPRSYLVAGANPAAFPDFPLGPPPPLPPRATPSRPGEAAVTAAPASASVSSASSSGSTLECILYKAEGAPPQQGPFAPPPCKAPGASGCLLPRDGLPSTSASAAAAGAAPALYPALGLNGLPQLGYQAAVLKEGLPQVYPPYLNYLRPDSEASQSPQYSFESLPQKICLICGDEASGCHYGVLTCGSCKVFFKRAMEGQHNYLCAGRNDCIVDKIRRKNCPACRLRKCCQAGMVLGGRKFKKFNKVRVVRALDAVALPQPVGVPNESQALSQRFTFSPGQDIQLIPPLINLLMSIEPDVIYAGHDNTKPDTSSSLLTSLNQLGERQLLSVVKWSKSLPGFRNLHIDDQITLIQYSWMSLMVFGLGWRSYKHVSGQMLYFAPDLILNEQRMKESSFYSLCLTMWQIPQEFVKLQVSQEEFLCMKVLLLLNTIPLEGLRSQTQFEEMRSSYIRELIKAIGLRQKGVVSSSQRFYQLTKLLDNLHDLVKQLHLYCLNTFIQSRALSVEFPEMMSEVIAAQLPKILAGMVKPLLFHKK
Sequence of Estrogen receptor beta (Homo sapiens) (Q92731 whole entry, looked up): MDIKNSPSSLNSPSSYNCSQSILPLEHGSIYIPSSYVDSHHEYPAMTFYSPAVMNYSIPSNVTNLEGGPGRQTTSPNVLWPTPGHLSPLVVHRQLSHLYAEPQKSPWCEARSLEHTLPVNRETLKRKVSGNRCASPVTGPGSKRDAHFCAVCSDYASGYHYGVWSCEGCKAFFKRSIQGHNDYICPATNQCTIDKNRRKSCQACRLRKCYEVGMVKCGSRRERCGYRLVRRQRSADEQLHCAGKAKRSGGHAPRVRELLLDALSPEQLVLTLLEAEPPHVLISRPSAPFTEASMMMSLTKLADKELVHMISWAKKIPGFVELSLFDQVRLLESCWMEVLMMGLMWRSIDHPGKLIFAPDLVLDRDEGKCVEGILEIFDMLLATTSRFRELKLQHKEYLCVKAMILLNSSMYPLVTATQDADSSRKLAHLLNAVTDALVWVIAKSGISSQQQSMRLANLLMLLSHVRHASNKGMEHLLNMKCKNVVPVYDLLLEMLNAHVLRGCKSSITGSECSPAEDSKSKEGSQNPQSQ
Sequence of Thyrotropin receptor (Homo sapiens) (P16473 whole entry, looked up): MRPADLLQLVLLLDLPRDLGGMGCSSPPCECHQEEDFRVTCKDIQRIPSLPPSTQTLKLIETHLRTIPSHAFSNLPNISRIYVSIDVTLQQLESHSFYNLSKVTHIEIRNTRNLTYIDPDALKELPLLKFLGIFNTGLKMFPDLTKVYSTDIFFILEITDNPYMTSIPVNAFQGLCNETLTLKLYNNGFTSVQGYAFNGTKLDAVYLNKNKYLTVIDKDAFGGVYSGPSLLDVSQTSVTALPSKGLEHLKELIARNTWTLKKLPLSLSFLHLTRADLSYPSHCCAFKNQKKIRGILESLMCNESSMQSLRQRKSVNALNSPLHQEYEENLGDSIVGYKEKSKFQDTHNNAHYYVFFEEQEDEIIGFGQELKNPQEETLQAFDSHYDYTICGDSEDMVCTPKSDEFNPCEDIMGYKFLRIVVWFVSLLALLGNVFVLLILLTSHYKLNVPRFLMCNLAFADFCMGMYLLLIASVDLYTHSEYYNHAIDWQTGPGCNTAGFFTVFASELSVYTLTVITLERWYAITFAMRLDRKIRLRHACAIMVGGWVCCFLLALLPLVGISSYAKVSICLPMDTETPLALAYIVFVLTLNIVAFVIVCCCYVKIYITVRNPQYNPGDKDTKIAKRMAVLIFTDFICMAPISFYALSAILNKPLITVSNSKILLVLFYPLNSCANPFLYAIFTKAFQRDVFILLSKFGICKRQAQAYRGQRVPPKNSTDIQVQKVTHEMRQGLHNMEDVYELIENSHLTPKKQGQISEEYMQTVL
Sequence of Estrogen receptor (Homo sapiens) (P03372 whole entry, looked up): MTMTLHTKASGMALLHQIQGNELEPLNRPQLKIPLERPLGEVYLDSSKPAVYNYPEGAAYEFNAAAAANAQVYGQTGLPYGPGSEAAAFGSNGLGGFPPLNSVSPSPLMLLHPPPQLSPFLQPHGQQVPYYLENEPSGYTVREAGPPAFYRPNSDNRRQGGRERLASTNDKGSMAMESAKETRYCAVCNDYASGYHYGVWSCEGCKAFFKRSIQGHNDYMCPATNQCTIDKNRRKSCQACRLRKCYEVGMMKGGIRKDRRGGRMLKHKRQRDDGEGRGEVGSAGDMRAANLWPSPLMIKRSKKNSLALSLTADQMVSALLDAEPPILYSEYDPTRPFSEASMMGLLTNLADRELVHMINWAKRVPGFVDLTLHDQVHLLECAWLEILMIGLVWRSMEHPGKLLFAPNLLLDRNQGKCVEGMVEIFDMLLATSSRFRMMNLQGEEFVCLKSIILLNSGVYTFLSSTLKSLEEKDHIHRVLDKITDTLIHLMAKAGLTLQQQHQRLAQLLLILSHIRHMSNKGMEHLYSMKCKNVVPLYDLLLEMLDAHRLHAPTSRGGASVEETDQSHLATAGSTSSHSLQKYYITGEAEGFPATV

Cc1cc(N)no1
inactive: outcome [1] | outcome [2] | outcome [3] | outcome [4] | Potency [5] | Potency [6] | outcome [7] | outcome [8] | Potency [9] | outcome [10] | outcome [11] | outcome [12] | Potency [13] | Potency [14] | outcome [15] | Potency [16]

CCCCCCCCCCCCCCCC(=O)OC
inactive: activity change, negative = cytotoxicity [1] -1.77% [at 19 µM] | viability change, negative = cytotoxic [2] 4.58% [at 19 µM] | viability change, negative = cytotoxic [3] -2.31% [at 19 µM] | activity change [4] 0.811% [at 18.9 µM] | activity change, negative = inhibition [5] 21.4% [at 19 µM] | activation [6] -1.46% [at 19 µM] | activity, negative = inhibition [7] 3.6% [at 19 µM] | activity change, negative = cytotoxicity [8] 0.0056% [at 19 µM] | activity change, negative = cytotoxicity [17] 0.248% [at 19 µM] | activation [18] -2.08% [at 19 µM] | cAMP activity change [10] -2.44% [at 18.9 µM] | activity change, negative = inhibition [11] 1.93% [at 19 µM] | activity change, negative = cytotoxicity [12] -0.526% [at 19 µM] | activation [13] -3.12% [at 19 µM] | activity change, negative = inhibition [14] 0.526% [at 18.9 µM] | activity change, negative = cytotoxicity [15] 20% [at 18.9 µM] | viability change, negative = cytotoxic [19] 1.68% [at 15.8 µM]

Cc1nnc(C(=O)NC(C)(C)c2nc(C(=O)NCc3ccc(F)cc3)c(O)c(=O)n2C)o1
inactive: outcome [1] | outcome [2] | outcome [3] | outcome [4] | Potency [5] | Potency [6] | outcome [7] | outcome [8] | Potency [9] | outcome [17] | outcome [10] | outcome [11] | outcome [12] | Potency [13] | outcome [15] | Potency [16] | outcome [19]

C=CCCCCCCCCCCCCCC
inactive: activity change, negative = cytotoxicity [1] 1.69% [at 19 µM] | viability change, negative = cytotoxic [2] -2.14% [at 19 µM] | viability change, negative = cytotoxic [3] -0.0329% [at 19 µM] | activity change [4] -0.591% [at 18.9 µM] | activity change, negative = inhibition [5] 8.65% [at 19 µM] | activation [6] 1.28% [at 19 µM] | activity, negative = inhibition [7] 2.19% [at 19 µM] | activity change, negative = cytotoxicity [8] -2.34% [at 19 µM] | activity change, negative = cytotoxicity [17] -6.85% [at 19 µM] | activation [18] -0.0008% [at 19 µM] | cAMP activity change [10] 3.16% [at 18.9 µM] | activity change, negative = inhibition [11] 0.749% [at 19 µM] | activity change, negative = cytotoxicity [12] 1.42% [at 19 µM] | activity change, negative = inhibition [14] 7.49% [at 18.9 µM] | activity change, negative = cytotoxicity [15] 6.76% [at 18.9 µM] | activity change, negative = cytotoxicity [16] 11.1% [at 19 µM] | viability change, negative = cytotoxic [19] -0.4% [at 15.8 µM]

CCN1CCN(C(=O)N[C@@H](C(=O)N[C@@H]2C(=O)N3[C@@H]2SC(C)(C)[C@H]3C(=O)O)c2ccccc2)C(=O)C1=O
inactive: outcome [1] | outcome [2] | outcome [3] | outcome [4] | Potency [5] | Potency [6] | outcome [7] | outcome [8] | outcome [17] | Potency [18] | outcome [10] | outcome [11] | outcome [12] | Potency [13] | outcome [15] | outcome [19]

Cc1cc(C)c(N)c(Cl)c1
inactive: outcome [1] | outcome [2] | outcome [3] | outcome [4] | Potency [5] | Potency [6] | outcome [7] | outcome [8] | Potency [9] | Potency [18] | outcome [10] | outcome [11] | outcome [12] | Potency [14] | outcome [15] | Potency [16] | outcome [19]

CCOC(=O)CN1CCCC1=O
inactive: outcome [1] | outcome [2] | outcome [3] | outcome [4] | Potency [5] | Potency [6] | outcome [7] | outcome [8] | Potency [9] | Potency [18] | outcome [12] | Potency [13] | Potency [14] | outcome [15] | outcome [19]

CC(=O)SCC(CC(=O)c1ccc(C)cc1)C(=O)O (configuration not stated)
inactive: outcome [1] | outcome [2] | outcome [3] | outcome [4] | Potency [5] | Potency [6] | outcome [7] | outcome [8] | outcome [17] | Potency [18] | outcome [10] | outcome [11] | outcome [12] | Potency [14] | outcome [15] | Potency [16] | outcome [19]
